From PubChem BioAssay
TMEM16A inh: TMEM16A chloride channel inhibitors, primary screen, cell-based, HTS; 310,000 compounds, 1.2% hits; HEK293 TMEM16A/YFP iodide influx fluorescence, ionomycin; normalized B-score (activity score, 25-100; higher = stronger inhibition) at 10 µM;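 active means ratio plate-corrected score three or more library SD toward inhibition, starting fluorescence score within five deviations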;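 further: score derived from kinetic fluorescence span divided by baseline fluorescence per well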
Target sequence (Q8BHY3 whole entry, looked up): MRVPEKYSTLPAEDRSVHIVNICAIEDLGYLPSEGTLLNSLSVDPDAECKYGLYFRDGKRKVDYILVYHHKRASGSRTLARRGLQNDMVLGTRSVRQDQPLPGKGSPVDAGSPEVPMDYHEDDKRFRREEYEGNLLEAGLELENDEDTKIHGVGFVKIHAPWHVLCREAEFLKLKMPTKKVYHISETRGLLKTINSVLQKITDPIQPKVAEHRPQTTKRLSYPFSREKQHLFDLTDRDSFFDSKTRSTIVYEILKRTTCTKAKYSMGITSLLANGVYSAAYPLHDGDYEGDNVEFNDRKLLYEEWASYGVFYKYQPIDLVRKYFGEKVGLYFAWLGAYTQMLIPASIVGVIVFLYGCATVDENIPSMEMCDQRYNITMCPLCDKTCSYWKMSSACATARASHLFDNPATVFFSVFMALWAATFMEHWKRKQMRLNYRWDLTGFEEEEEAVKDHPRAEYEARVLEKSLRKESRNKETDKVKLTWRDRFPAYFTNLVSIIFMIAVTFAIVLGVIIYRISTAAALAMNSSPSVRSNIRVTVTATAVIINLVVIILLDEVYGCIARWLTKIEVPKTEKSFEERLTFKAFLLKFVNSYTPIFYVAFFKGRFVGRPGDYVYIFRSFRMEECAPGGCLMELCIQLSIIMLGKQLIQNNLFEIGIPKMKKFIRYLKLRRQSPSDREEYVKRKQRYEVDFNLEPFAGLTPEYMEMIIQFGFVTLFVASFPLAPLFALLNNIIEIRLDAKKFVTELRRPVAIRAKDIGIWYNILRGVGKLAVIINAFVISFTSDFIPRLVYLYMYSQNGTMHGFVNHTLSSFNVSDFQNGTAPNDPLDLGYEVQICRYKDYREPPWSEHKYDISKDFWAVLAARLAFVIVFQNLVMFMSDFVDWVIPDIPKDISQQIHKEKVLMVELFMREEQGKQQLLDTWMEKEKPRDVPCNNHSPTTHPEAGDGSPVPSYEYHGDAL
Jurkat NFkB inh: inhibitors of induced NF-kB luciferase reporter, primary screen, TCR NF-kB activation inhibitor project, cell-based, luminescence, uHTS | Jurkat, PMA/ionomycin-induced NF-kB luciferase reporter | inhibition, % at 4 µM | 330,000 compounds, 0.53% hits | AID 435003, 2010; in the data active means inhibition above about 50%
KLF5 inh: KLF5 expression inhibitors, primary screen, DLD-1 cells, luminescence. DLD-1 KLF5 promoter-luciferase reporter. inhibition, % at 5 µM. 290,000 compounds, 0.23% hits. AID 1700, 2009;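 active means inhibition above a per-plate limit of that plate's mean compound inhibition plus 3 SD, cut at about 60% in these data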;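 further: higher means less KLF5 promoter-driven luciferase light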
697 NFkB inh: inhibitors of PMA/ionomycin-induced NF-kB reporter, 697 cells, primary screen, B-cell NF-kB inhibitor project, cell-based, luminescence, uHTS. 697 B-cell NF-kB luciferase reporter, 16 h. inhibition, % at 4 µM. 330,000 compounds, 0.33% hits. AID 435022, 2010; in the data active means inhibition above about 35%
aSyn 5UTR inh: MLPCN primary screen, SNCA 5' untranslated region; alpha-synuclein 5'UTR reporter, inhibitor activity; inhibition, % (tested at 7.5 µM); 300,000 compounds, 0.82% hits; AID 1813, 2009; in the data active means inhibition above about 60%;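 further: H4 neuroglioblastoma cells stably carrying SNCA 5'UTR luciferase fusion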
TMEM16A act: TMEM16A chloride channel activators or potentiators, primary screen, cell-based, HTS. B-score at 10 µM. 340,000 compounds, 0.3% hits. HEK293 TMEM16A/YFP-H148Q/I152L, iodide quench fluorescence; hits give low values. AID 623877, 2012;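 active means fluorescence-ratio B-score plate-corrected deviation score at least 3 library SD below zero, with starting fluorescence score within 5 deviations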;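 further: channel opened by trigger with iodide after compound preincubation; score built on the fluorescence ratio of max minus min over baseline; more negative score means more quench and so TMEM16A activation or potentiation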
Of the large screens only hits and unclear results are named; the others gave an inactive call; ! = a repeat was not active. The list is not random: actives were taken first. Their share in the collection is about 2.5%.

Cc1c(C(=O)N2CCCCC2CCN2CCCC2=O)oc2c(F)cccc12 (stereo unspecified)	none
Cn1cccc1C(=O)Nc1ccc(Cl)c(S(=O)(=O)N2CCCCC2)c1	none (no result: TMEM16A inh, KLF5 inh, aSyn 5UTR inh)
Cc1ccc(N2CC(C(=O)N3CCC(C(=O)NC(C)(C)C)CC3)CC2=O)cc1 (stereo unspecified)	none
COc1ccccc1C(CCNCc1ccc(N(C)C)cc1)c1ccc(OC(C)C)cc1 (stereo unspecified)	aSyn 5UTR inh 135
CC1C(=O)Nc2ccccc2N1C(=O)c1ccccc1 (stereo unspecified)	none
COc1ccccc1C(=O)NC(=S)NNC(=O)c1sc2ccccc2c1Cl	TMEM16A inh 100, TMEM16A act -7.8
CCC(=O)c1ccc(O)cc1	TMEM16A act -13
COc1ccccc1CNC(=O)CCN=C1NS(=O)(=O)c2ccccc21	none (no result: TMEM16A inh, KLF5 inh, aSyn 5UTR inh)
CCOc1ccc(OCC(=O)Nc2nccs2)cc1	aSyn 5UTR inh 69
CN(C)c1ccc(NC(=S)c2ccccn2)cc1	aSyn 5UTR inh 97 (no result: Jurkat NFkB inh, 697 NFkB inh)
CC1(C)CC[C@]2(C(=O)O[C@@H]3OC(CO)[C@@H](O)[C@H](O)[C@H]3O)CC[C@]3(C)C(=CCC4[C@@]5(C)CC[C@H](O[C@@H]6OC(C(=O)O)[C@@H](O)[C@H](O)[C@H]6O)C(C)(C)C5CC[C@]43C)[C@@H]2C1 (stereo partly specified)	TMEM16A act -8.8 (no result: TMEM16A inh, KLF5 inh, aSyn 5UTR inh)
Cc1cccc(NC(=O)C2CCN(S(=O)(=O)c3c(C)c(C)cc(C)c3C)CC2)n1	TMEM16A inh 100 (no result: KLF5 inh)
C/C=C(\C)C(=O)OC1CC(C)(C)C[C@H]2C3=CC[C@@H]4[C@@]5(C)CCC(O[C@@H]6O[C@@H](C(=O)O)[C@@H](O)C(O[C@@H]7OC[C@H](O)[C@@H](O)[C@@H]7O[C@@H]7OC(CO)C(O)[C@@H](O)[C@@H]7O)C6O[C@@H]6OC(CO)C(O)C(O)C6O)[C@@](C)(CO)[C@@H]5CC[C@]4(C)[C@]3(C)CC(O)[C@@]12CO (stereo partly specified)	TMEM16A act -32 (no result: TMEM16A inh, KLF5 inh, aSyn 5UTR inh)
COCc1c(C(C)C)nc(C(C)C)c(/C=C/[C@@H](O)C[C@@H](O)CC(=O)O)c1-c1ccc(F)cc1	aSyn 5UTR inh 115 (no result: Jurkat NFkB inh, KLF5 inh, 697 NFkB inh, TMEM16A act)
Cc1ccc2nc(C)c3c(c2c1)OC(C(C)(Cl)Br)C3 (stereo unspecified)	none
Cc1ccc(OCCn2cc(C#N)c3ccccc32)cc1	TMEM16A inh 100
COc1ccc(CNC(=O)CC2C[C@H](C(=O)N3CCCCC3)[C@@]3(C)c4[nH]c5ccccc5c4CCN3C2=O)cc1OC (stereo partly specified)	none (no result: TMEM16A inh, KLF5 inh, aSyn 5UTR inh, TMEM16A act)
CCC1=NN(C(=O)c2ccc([N+](=O)[O-])cc2)C(O)(c2ccccc2)C1 (stereo unspecified)	TMEM16A inh 25
CCCCOc1ccc(S(=O)(=O)n2c(C)nc3ccccc32)cc1	TMEM16A inh 25
O=C(O)CN1C(=O)/C(=C\c2ccc(OC(=O)c3ccco3)cc2)SC1=S	TMEM16A act -5.9
N#C/C(=C(/O)c1ccc(F)cc1)c1nc2ccccc2s1	TMEM16A inh 25
CCNC(=S)NNC(=O)c1cc(-c2ccc(OC)cc2)nc2ccccc12	none
CCOC(=O)CN1C(=O)C2(OCCCO2)c2cc(Br)ccc21	none
CC[C@H](C)/C=C/C1=CC2=C(Cl)C(=O)[C@@]3(C)OC(=O)C(C(=O)[C@H](C)[C@@H](C)O)=C3C2=CO1	TMEM16A inh 25 (no result: KLF5 inh)
CCCCOc1ccc(-c2cnc3ccccc3n2)cc1	aSyn 5UTR inh 101
CN1CCN(CCCN2c3ccccc3Sc3ccc(Cl)cc32)CC1	TMEM16A inh 25!
Cc1noc(C)c1S(=O)(=O)Nc1ccc2c(c1)C(=O)N([C@H](C)CO)C[C@H](C)[C@@H](CN(C)S(=O)(=O)c1ccccc1)O2	none (no result: TMEM16A inh, KLF5 inh, aSyn 5UTR inh)
Cc1cc(C(C)(C)C)cc(C)c1S(=O)(=O)N1CC(=O)Nc2ccccc21	none
Cc1cc[n+](-c2[nH]c(=O)sc2/C=N/N=C(\[O-])c2ccccc2)cc1C	TMEM16A act -5.6 (no result: TMEM16A inh, Jurkat NFkB inh, 697 NFkB inh)
CCn1c(SCC(=O)Nc2ccc(N3CCOCC3)cc2)nnc1C1CC1	none (no result: TMEM16A inh, KLF5 inh, aSyn 5UTR inh)
N=c1c2c(-c3ccccc3)c(-c3ccccc3)n(Cc3ccco3)c2ncn1Cc1ccco1	TMEM16A inh 100
COc1cccc(N2CCN(C(=O)CC(C)(C)CC3=NS(=O)(=O)c4ccccc4N3)CC2)c1	none
CN(CC(=O)Nc1ccccc1Br)C(=O)CNC(=O)c1ccc(Oc2ccccc2)cc1	none
COc1ccc(/C=C/c2cccc[n+]2C)c(O)c1	none
Cc1occc1C(=O)NNC(=S)NC(=O)COc1ccc(Cl)cc1Cl	TMEM16A inh 100, TMEM16A act -5
COc1cc(C(=O)NCC2CCCO2)cc(Br)c1OCc1ccccc1 (stereo unspecified)	none (no result: TMEM16A inh, KLF5 inh, aSyn 5UTR inh)
COc1ccccc1C(=O)NNC(=S)NC(=O)c1sc2ccccc2c1Cl	TMEM16A inh 100, TMEM16A act -6.2
N#C/C(=C(/O)COc1ccc(Cl)cc1)c1nc2ccccc2s1	TMEM16A inh 100
O=S(=O)(c1ccc(Cl)s1)N1CCN(C/C=C/c2ccccc2)CC1	TMEM16A act -7
CC(C)(OC(=O)c1cccs1)c1cc2ccccc2c(=O)o1	none (no result: TMEM16A inh, KLF5 inh, aSyn 5UTR inh)
CCOc1ccc(Nc2nc3cc(S(=O)(=O)N(CC)CC)ccc3o2)cc1	aSyn 5UTR inh 78
COc1ccc(NC(=O)Cn2c3ccccc3c3nc4n(c(=O)c32)CCS4)cc1OC	TMEM16A act -54
Oc1c(CN2CCOCC2)cc(COCc2ccccc2)c2cccnc12	aSyn 5UTR inh 114 (no result: Jurkat NFkB inh, 697 NFkB inh)
O=C(NCc1cccc(F)c1F)C1CCC(=O)N(C2CCCCCC2)C1 (stereo unspecified)	none
Cc1occc1C(=O)NNC(=O)COc1ccc(Br)cc1Br	none
Cc1cc(N2CCC(C)CC2)n2nc(C)c(-c3ccccc3)c2n1	none
CCc1nnc(NC(=O)CCC(=O)NCCc2ccccc2)s1	none
Nc1ccccc1C(=O)NNC1=C(C(=O)C(F)(F)F)CCC1	none
COc1ccccc1N1CCN(C(=O)c2onc(C)c2Cl)CC1	TMEM16A act -7.7
CC1=NS(=O)(=O)NC(C)(C)C1	none (no result: TMEM16A inh, Jurkat NFkB inh, KLF5 inh, 697 NFkB inh, aSyn 5UTR inh)
CCc1nnc(NC(=O)c2ccc(Cl)c(S(=O)(=O)N3CCc4ccccc43)c2)s1	TMEM16A inh 100
CCC1(c2ccc(OC)cc2)NC(=O)N(CC(=O)NC2CCCCC2C)C1=O (stereo unspecified)	none (no result: TMEM16A inh, KLF5 inh, aSyn 5UTR inh)
Cc1ccc(CNc2ccc3c(c2)ncn3C(C)C)cc1	TMEM16A act -13
CC(=O)Nc1cccc(NC(=O)COC(=O)CO/N=C(\C)c2ccc3c(c2)OCO3)c1	none
COc1ccc(C2c3ccc4ccccc4c3Oc3ncn(CCN4CCOCC4)c(=N)c32)cc1OC (stereo unspecified)	aSyn 5UTR inh 105
OCCN1CCN(CC(O)COc2ccc(C34CC5CC(CC(C5)C3)C4)cc2)CC1 (stereo unspecified)	aSyn 5UTR inh 85
CCC(=O)Nc1nnc(SCCOC)s1	TMEM16A inh 25
O=C(CCSc1nc2ccccc2s1)N/N=C/c1c(O)ccc2ccccc12	aSyn 5UTR inh 66
COc1ccc(OC)c(NS(=O)(=O)c2ccc(SC)cc2)c1	none
On1c2c(c3c4nonc4ccc31)CCCC2	TMEM16A inh 100 (no result: TMEM16A act)
CC(=O)c1ccc(NC(=O)Nc2ccc3c(c2)N(C)C(=O)CS3)cc1	none
CCOC(=O)c1sc(Nc2nc3c(OC)cccc3s2)nc1C	TMEM16A inh 100
CC(=O)c1ccc(NC(=O)CN2CCC(C(=O)c3ccc(F)cc3)CC2)cc1	none
Cc1ccc2c(C)c(C(=O)N3CCN(c4ncccn4)CC3)oc2c1C	none (no result: TMEM16A inh)
